Article PMC7826789 (International Journal of Molecular Sciences, 2021)

Test system: EGFR

SMILES	Kinases covered
COc1cc2ncnc(Nc3ccc(F)c(Cl)c3)c2cc1O[C@H]1CC[C@H](N)CC1 [BIBW3133BS]	EGFR
O=C(Nc1cccc(-c2nn3ncccc3c2-c2ccnc(Nc3cccnc3)n2)c1)c1c(F)cccc1F [GSK312879]	EGFR
Cl.O=S1CCN(Cc2ccc(-c3ccc4ncnc(Nc5ccc(OCc6ccccc6)c(F)c5)c4c3)o2)CC1 [GW576924A]	EGFR
COc1cc2ncnc(Nc3cccc(Cl)c3F)c2cc1O[C@H]1CC[C@H]([C@@H]2NCCNC2=O)CC1 [BI00133844]	EGFR
Fc1cccc(COc2ccc(Nc3ncncc3C#Cc3ccccc3)cc2Cl)c1 [GW651576X]	EGFR
C#Cc1cccc(Nc2ncnc3cc(OC)c(OC4CCN(C)CC4)cc23)c1 [BI00007366]	EGFR
COc1cc2ncnc(Nc3cccc(Cl)c3F)c2cc1O[C@H]1CC[C@@]2(CC1)NCCNC2=O [BI00113608]	EGFR
Cl.O=C(O[C@H]1CN[C@H](C#Cc2cc3ncnc(Nc4ccc5c(cnn5Cc5ccccc5)c4)c3s2)C1)N1CCOCC1 [GSK200398A]	EGFR

Test system: ERBB2

SMILES	Kinases covered
COc1cc2ncnc(Nc3ccc(F)c(Cl)c3)c2cc1O[C@H]1CC[C@H](N)CC1 [BIBW3133BS]	ERBB2
O=C(Nc1cccc(-c2nn3ncccc3c2-c2ccnc(Nc3cccnc3)n2)c1)c1c(F)cccc1F [GSK312879]	ERBB2
CN(C)c1cc2c(Nc3ccc4c(cnn4Cc4ccccc4)c3)ncnc2cn1 [GW282974X]	ERBB2
Cl.O=S1CCN(Cc2ccc(-c3ccc4ncnc(Nc5ccc(OCc6ccccc6)c(F)c5)c4c3)o2)CC1 [GW576924A]	ERBB2
COc1cc2ncnc(Nc3cccc(Cl)c3F)c2cc1O[C@H]1CC[C@H]([C@@H]2NCCNC2=O)CC1 [BI00133844]	ERBB2
C#Cc1cccc(Nc2ncnc3cc(OC)c(OC4CCN(C)CC4)cc23)c1 [BI00007366]	ERBB2
COc1cc2ncnc(Nc3cccc(Cl)c3F)c2cc1O[C@H]1CC[C@@]2(CC1)NCCNC2=O [BI00113608]	ERBB2
Cl.O=C(O[C@H]1CN[C@H](C#Cc2cc3ncnc(Nc4ccc5c(cnn5Cc5ccccc5)c4)c3s2)C1)N1CCOCC1 [GSK200398A]	ERBB2

Test system: ERBB4

SMILES	Kinases covered
O=C(Nc1cccc(-c2nn3ncccc3c2-c2ccnc(Nc3cccnc3)n2)c1)c1c(F)cccc1F [GSK312879]	ERBB4
CN(C)c1cc2c(Nc3ccc4c(cnn4Cc4ccccc4)c3)ncnc2cn1 [GW282974X]	ERBB4
COc1cc2ncnc(Nc3ccc4c(cnn4Cc4ccccc4)c3)c2cc1OC.Cl [GW282449A]	ERBB4
COc1cc2ncnc(Nc3cccc(Cl)c3F)c2cc1O[C@H]1CC[C@H]([C@@H]2NCCNC2=O)CC1 [BI00133844]	ERBB4
Cl.c1ccc(Cc2nc3ccc(Nc4ncnc5ccccc45)cc3[nH]2)cc1 [GR269666A]	ERBB4
Cl.O=C(O[C@H]1CN[C@H](C#Cc2cc3ncnc(Nc4ccc5c(cnn5Cc5ccccc5)c4)c3s2)C1)N1CCOCC1 [GSK200398A]	ERBB4

Test system: FLT1

SMILES	Kinases covered
CCS(=O)(=O)c1ccc(OC)c(Nc2ncc(-c3cccc(OC)c3)o2)c1 [GW580509X]	FLT1
CCS(=O)(=O)c1ccc(OC)c(Nc2ncc(-c3cccc(F)c3)o2)c1 [GW621970X]	FLT1
CCn1cc(-c2ccnc3[nH]c(-c4cccc(CN(C)C)c4)cc23)c(-c2ccc(NC(=O)N(C)C)cc2)n1 [GSK1070916]	FLT1
O=C(Nc1ccccc1)Nc1cccc(Oc2ccc3nccn3n2)c1 [TPKI-39]	FLT1

Test system: GAK

SMILES	Kinases covered
COc1cc2ncnc(Nc3ccc(F)c(Cl)c3)c2cc1O[C@H]1CC[C@H](N)CC1 [BIBW3133BS]	GAK
O=C(O)/C=C/C(=O)O.OCCCNc1nccc(-c2c(-c3ccc(F)cc3)nn3cc(C(F)(F)F)ccc23)n1 [GW569293E]	GAK
C#Cc1cccc(Nc2ncnc3cc(OC)c(OC4CCN(C)CC4)cc23)c1 [BI00007366]	GAK
COc1cc(Nc2ccnc3ccc(Br)cc23)cc(OC)c1OC [CA93.0]	GAK
CCCc1cc(N2CCCN(C)CC2)nc2sc3c(N)ncnc3c12 [BI00604564]	GAK

Test system: GSK3A

SMILES	Kinases covered
COc1cccc(-n2ncc3c(N/N=C/c4ccncc4)ncnc32)c1 [GW784752X]	GSK3A
O=C(Nc1n[nH]c2nc(-c3nccs3)c(Br)cc12)C1CCCC1 [SB-742609]	GSK3A
CCC(NN(C)C)=C1C(=O)Nc2ccc(C(C)=O)cc21 [BI00036838]	GSK3A
COc1ccc(CSc2nnc(-c3ccc4ncsc4c3)o2)cc1C(F)(F)F [TPKI-91]	GSK3A
